Structures are written as SMILES.

The test system of the first assay is Vero E6 infected with SARS-CoV-2. As to the kind of experiment: morphology score (similarity to uninfected cells); higher = more like uninfected cells. The conditions noted are these: 24 h.
As to `COc1ccc([C@@H]2CC(=O)c3c(O)cc(O[C@@H]4O[C@H](CO)[C@@H](O)[C@H](O)[C@H]4O[C@@H]4O[C@@H](C)[C@H](O)[C@@H](O)[C@H]4O)cc3O2)cc1O` [neohesperidin] (10 µM), the morphology score is 0.00505.

`C[C@H]1CCc2c(cc(Br)c(F)c2Br)N1C=O` (10 µM) registered a morphology score of 0.0995.

Consider `c1cn2cc(-c3ccc4cn[nH]c4c3)nc(Nc3ccc(N4CCOCC4)cc3)c2n1` (10 µM), for which the morphology score amounted to 0.194.

`CC1(C)CC(O)CC(C)(C)N1[O]` [tempol] (10 µM) showed a morphology score of 0.209.

`O=C(/C=C/c1ccc2ccccc2n1)c1ccncc1` (0.833333 µM) displayed a morphology score of 0.0453.

`Cc1c(-c2ccc(O)cc2)n(Cc2ccc(OCCN3CCCCCC3)cc2)c2ccc(O)cc12` [bazedoxifene] (0.833333 µM) showed a morphology score of 0.201.

Regarding `CN(C)C(=O)Oc1cccc([N+](C)(C)C)c1` [neostigmine] (10 µM), the morphology score was -0.107.

The compound `Cc1cccc(C)c1OCC(C)N` (stereo not drawn) [mexiletine] (10 µM) registered a morphology score of -0.0725.

In the case of `O=C(NN1C(=O)[C@@H]2[C@@H]3C=C[C@@H]([C@H]4C[C@@H]34)[C@@H]2C1=O)c1ccc(C(F)(F)F)cc1` [tecovirimat] (10 µM), the morphology score is -0.108.

`CCN(CC)CCOC(=O)C(c1ccccc1)C1CCCCC1` (stereo not drawn) [drofenine] (10 µM) displayed a morphology score of 0.275.

With `Clc1ccc(C(Cn2ccnc2)OCc2ccsc2Cl)c(Cl)c1` (stereo not drawn) [tioconazole] (10 µM), the morphology score is -0.0375.

`C=C1CCN([C@H](C)[C@](O)(Cn2cncn2)c2ccc(F)cc2F)CC1` [efinaconazole] (10 µM) had a morphology score of 0.162.

Regarding `CSc1ccc(C(=O)/C=C/c2cc(C)c(OC(C)(C)C(=O)O)c(C)c2)cc1` [elafibranor] (10 µM), the morphology score was found to be 0.00446.

In turn, `CCN(CC)C(=O)N[C@H]1C=C2c3cccc4[nH]cc(c34)C[C@H]2N(C)C1` [lisuride] (10 µM) displayed a morphology score of -0.111.

With `COc1cc2c(cc1OC)[C@@H](Cc1cc(OC)c(OC)c(OC)c1)[N+](C)(CCCOC(=O)CC/C=C/CCC(=O)OCCC[N+]1(C)CCc3cc(OC)c(OC)cc3[C@H]1Cc1cc(OC)c(OC)c(OC)c1)CC2` (stereo partly drawn) [mivacurium] (10 µM), the morphology score was -0.0909.

For the compound `CS(=O)(=O)OC[C@H](O)[C@@H](O)COS(C)(=O)=O` [treosulfan] (10 µM), the morphology score is -0.204.

On to `CCC(CC)Nc1cc(C)nc(Oc2c(C)cc(C)cc2C)c1C` (10 µM), for which the morphology score came out at 0.248.

For the compound `CC(C)(C)c1ccc(S(=O)(=O)Nc2ccc(Cl)cc2C(=O)c2cc[n+]([O-])cc2)cc1` [vercirnon] (10 µM), the morphology score was 0.0488.

Turning to `O=C(O)CCCCC(=O)O` [adipic-acid] (10 µM), the morphology score was -0.0456.

Compound `Cc1c(F)cc(C(=O)NC2CC2)cc1-c1ccc(C(=O)NCC(C)(C)C)cn1` [losmapimod] (10 µM) returned a morphology score of 0.0455.

Compound `CO[C@@]1(NC(=O)C2SC(=C(C(N)=O)C(=O)O)S2)C(=O)N2C(C(=O)O)=C(CSc3nnnn3C)CS[C@@H]21` (stereo partly drawn) [cefotetan] (10 µM) registered a morphology score of 0.104.

`O=C(O)C[C@H](O)C[C@H](O)/C=C/c1c(C2CC2)nc2ccccc2c1-c1ccc(F)cc1` [pitavastatin] (10 µM) gave a morphology score of -0.127.

`CC(C)N(CCC(C(N)=O)(c1ccccc1)c1ccccn1)C(C)C` (stereo not drawn) [disopyramide] (10 µM): the morphology score turned out to be 0.157.

Turning to `CN(C)[C@@H]1C(O)=C(C(N)=O)C(=O)[C@@]2(O)C(O)=C3C(=O)c4c(O)cccc4[C@@](C)(O)[C@H]3[C@H](O)[C@@H]12` [oxytetracycline] (10 µM), the morphology score is -0.0366.

`CN[C@H]1C(=O)N[C@@H]2Cc3ccc(cc3)Oc3cc4cc(c3O[C@@H]3O[C@H](C(=O)O)[C@@H](O)[C@H](O)[C@H]3NC(=O)CCCCCCCCC(C)C)Oc3ccc(cc3Cl)[C@@H](O)[C@@H]3NC(=O)[C@H](NC(=O)[C@@H]4NC(=O)[C@@H](NC2=O)c2cc(cc(O)c2Cl)Oc2cc1ccc2O)c1ccc(O)c(c1)-c1c(O[C@H]2O[C@H](CO)[C@@H](O)[C@H](O)[C@@H]2O)cc(O)cc1[C@@H](C(=O)NCCCN(C)C)NC3=O` [dalbavancin] (10 µM) yielded a morphology score of -0.218.

Consider `CC(C)=CCc1c(O)cc(O)c2c(=O)c(O)c(-c3ccc(C(F)(F)F)cc3)oc12` (0.833333 µM), for which the morphology score turned out to be 0.14.

Consider `O=C(c1cccc(Cl)c1F)N1CCN(Cc2cccc(Nc3nccs3)n2)CC1` (0.833333 µM), for which the morphology score came to 0.202.

Compound `NS(=O)(=O)c1nn2cc(-c3ccccc3)nc2s1` (10 µM) displayed a morphology score of 0.289.

On to `O=C(O)c1cccnc1` [niacin] (10 µM), for which the morphology score was determined as 0.195.

For another assay the test system is unchanged. Briefly: SARS-CoV-2 infection rate relative to infected DMSO; higher = more infection, active = 60 or less. The conditions noted are these: 24 h.
Consider `Cc1cc(OCC(=O)O)cc(C)c1Cc1ccc(O)c(C(C)C)c1` [sobetirome] (10 µM), for which the SARS-CoV-2 infection rate was 103% (inactive).

As to `Cc1cc(C(=O)Nc2cccc(C(=O)Nc3cccc(C(F)(F)F)c3)c2)on1` (10 µM), the SARS-CoV-2 infection rate is 115% (inactive).

With `CCC(=O)[C@@]1(C)[C@H](C)C[C@H]2[C@@H]3CCC4=CC(=O)C=C[C@]4(C)[C@H]3[C@@H](O)C[C@@]21C` [rimexolone] (10 µM), the SARS-CoV-2 infection rate was 98.5% (inactive).

`CC(=O)Nc1ccc(OC[C@](C)(O)C(=O)Nc2ccc([N+](=O)[O-])c(C(F)(F)F)c2)cc1` [andarine] (10 µM): the SARS-CoV-2 infection rate was 116% (inactive).

On to `Cc1ccc(-c2cc(C(F)(F)F)nn2-c2ccc(S(N)(=O)=O)cc2)cc1` [celecoxib] (10 µM), for which the SARS-CoV-2 infection rate is 102% (inactive).

As to `CC(C)(C(=O)O)c1ccc(C(O)CCCN2CCC(C(O)(c3ccccc3)c3ccccc3)CC2)cc1` (stereo not drawn) [fexofenadine] (10 µM), the SARS-CoV-2 infection rate was 122% (inactive).

As to `COc1cc(CNC(=O)CCCC/C=C/C(C)C)ccc1O` [capsaicin] (10 µM), the SARS-CoV-2 infection rate is 107% (inactive).

Take `CC(C)(C)C[C@@H]1N[C@@H](C(=O)N[C@H]2CC[C@H](O)CC2)[C@H](c2cccc(Cl)c2F)[C@]12C(=O)Nc1cc(Cl)ccc12` (10 µM): the SARS-CoV-2 infection rate is 113% (inactive).

Take `C[C@]12CC[C@H](O)CC1=CC[C@@H]1[C@@H]2CC[C@]2(C)C(c3cccnc3)=CC[C@@H]12` [Abiraterone (CB-7598)] (10 µM): the SARS-CoV-2 infection rate was 115% (inactive).

For `NCCCCN` [putrescine] (10 µM), the SARS-CoV-2 infection rate is 94% (inactive).

On to `CNc1ncc2cc(-c3cc(NC(=O)NCCC(C)(C)C)c(F)cc3C)c(C)nc2n1` (10 µM), for which the SARS-CoV-2 infection rate was 106% (inactive).

In the case of `COc1ccc([C@@H]2CC(=O)c3c(O)cc(O[C@@H]4O[C@H](CO)[C@@H](O)[C@H](O)[C@H]4O[C@@H]4O[C@@H](C)[C@H](O)[C@@H](O)[C@H]4O)cc3O2)cc1O` [neohesperidin] (10 µM), the SARS-CoV-2 infection rate is 112% (inactive).

In the case of `C[C@H]1CCc2c(cc(Br)c(F)c2Br)N1C=O` (10 µM), the SARS-CoV-2 infection rate is 94.5% (inactive).

In the case of `c1cn2cc(-c3ccc4cn[nH]c4c3)nc(Nc3ccc(N4CCOCC4)cc3)c2n1` (10 µM), the SARS-CoV-2 infection rate is 104% (inactive).

Turning to `CC1(C)CC(O)CC(C)(C)N1[O]` [tempol] (10 µM), the SARS-CoV-2 infection rate is 97% (inactive).

On to `O=C(/C=C/c1ccc2ccccc2n1)c1ccncc1` (0.833333 µM), for which the SARS-CoV-2 infection rate was 104% (inactive).

For `Cc1c(-c2ccc(O)cc2)n(Cc2ccc(OCCN3CCCCCC3)cc2)c2ccc(O)cc12` [bazedoxifene] (0.833333 µM), the SARS-CoV-2 infection rate is 101% (inactive).

Regarding `CN(C)C(=O)Oc1cccc([N+](C)(C)C)c1` [neostigmine] (10 µM), the SARS-CoV-2 infection rate was 112% (inactive).

As to `Cc1cccc(C)c1OCC(C)N` (stereo not drawn) [mexiletine] (10 µM), the SARS-CoV-2 infection rate is 112% (inactive).

Regarding `O=C(NN1C(=O)[C@@H]2[C@@H]3C=C[C@@H]([C@H]4C[C@@H]34)[C@@H]2C1=O)c1ccc(C(F)(F)F)cc1` [tecovirimat] (10 µM), the SARS-CoV-2 infection rate is 102% (inactive).

Turning to `CCN(CC)CCOC(=O)C(c1ccccc1)C1CCCCC1` (stereo not drawn) [drofenine] (10 µM), the SARS-CoV-2 infection rate was 99.5% (inactive).

Turning to `Clc1ccc(C(Cn2ccnc2)OCc2ccsc2Cl)c(Cl)c1` (stereo not drawn) [tioconazole] (10 µM), the SARS-CoV-2 infection rate was 106% (inactive).

With `C=C1CCN([C@H](C)[C@](O)(Cn2cncn2)c2ccc(F)cc2F)CC1` [efinaconazole] (10 µM), the SARS-CoV-2 infection rate was 92% (inactive).

`CSc1ccc(C(=O)/C=C/c2cc(C)c(OC(C)(C)C(=O)O)c(C)c2)cc1` [elafibranor] (10 µM): the SARS-CoV-2 infection rate is 110% (inactive).

For the compound `CCN(CC)C(=O)N[C@H]1C=C2c3cccc4[nH]cc(c34)C[C@H]2N(C)C1` [lisuride] (10 µM), the SARS-CoV-2 infection rate was 110% (inactive).

Take `COc1cc2c(cc1OC)[C@@H](Cc1cc(OC)c(OC)c(OC)c1)[N+](C)(CCCOC(=O)CC/C=C/CCC(=O)OCCC[N+]1(C)CCc3cc(OC)c(OC)cc3[C@H]1Cc1cc(OC)c(OC)c(OC)c1)CC2` (stereo partly drawn) [mivacurium] (10 µM): the SARS-CoV-2 infection rate was 104% (inactive).

Consider `CS(=O)(=O)OC[C@H](O)[C@@H](O)COS(C)(=O)=O` [treosulfan] (10 µM), for which the SARS-CoV-2 infection rate was 118% (inactive).

As to `CCC(CC)Nc1cc(C)nc(Oc2c(C)cc(C)cc2C)c1C` (10 µM), the SARS-CoV-2 infection rate was 100% (inactive).

Turning to `CC(C)(C)c1ccc(S(=O)(=O)Nc2ccc(Cl)cc2C(=O)c2cc[n+]([O-])cc2)cc1` [vercirnon] (10 µM), the SARS-CoV-2 infection rate is 98.5% (inactive).

As to `O=C(O)CCCCC(=O)O` [adipic-acid] (10 µM), the SARS-CoV-2 infection rate was 105% (inactive).

As for `Cc1c(F)cc(C(=O)NC2CC2)cc1-c1ccc(C(=O)NCC(C)(C)C)cn1` [losmapimod] (10 µM), the SARS-CoV-2 infection rate is 98.5% (inactive).

Regarding `CO[C@@]1(NC(=O)C2SC(=C(C(N)=O)C(=O)O)S2)C(=O)N2C(C(=O)O)=C(CSc3nnnn3C)CS[C@@H]21` (stereo partly drawn) [cefotetan] (10 µM), the SARS-CoV-2 infection rate is 98% (inactive).

Regarding `O=C(O)C[C@H](O)C[C@H](O)/C=C/c1c(C2CC2)nc2ccccc2c1-c1ccc(F)cc1` [pitavastatin] (10 µM), the SARS-CoV-2 infection rate is 115% (inactive).

Take `CC(C)N(CCC(C(N)=O)(c1ccccc1)c1ccccn1)C(C)C` (stereo not drawn) [disopyramide] (10 µM): the SARS-CoV-2 infection rate is 104% (inactive).

The values are drawn from the supplement of paper PMC13380429.
